This note sets out measurements from PubChem BioAssay (NCATS).

SMILES strings stand for the structures. Several values for one entry are separate records, joined by “and”; a condition that tells them apart may be missing. Equal values may be shown once. Records with an inconclusive call do not appear. Activity calls are given as the source filed them. Unless noted, calls come from the whole dose curve; as a rule, active = well fitted curve in the direction sought with a large enough effect; inconclusive = small, poorly fitted or top-dose-only effect, or another doubt; inactive = no such curve, though single readings can be large; an effect the other way counts as inactive or inconclusive.

For assay [1], the target named is Lysosomal acid glucosylceramidase (Homo sapiens) (UniProt P04062). The assay is described as follows: Glucocerebrosidase-p2 (AID 348; in the data active = potency below about 10 µM; note: potency is the fitted concentration of half-maximal effect). Particulars: purified GBA, blue fluorogenic substrate, 40 min. A digest of the protocol: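 Normal human glucocerebrosidase (0.2 nM) with blue fluorogenic substrate (80 uM final) in citrate/phosphate pH 5.9 with 10mM sodium taurocholate, 0.01% tween-20; 40 min RT, NaOH/glycine stop; fluorescence Ex 365/Em 440; AC50 from a titration from 0.6 nM upwards.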
Chain of Lysosomal acid glucosylceramidase (Homo sapiens) (P04062 whole entry, looked up): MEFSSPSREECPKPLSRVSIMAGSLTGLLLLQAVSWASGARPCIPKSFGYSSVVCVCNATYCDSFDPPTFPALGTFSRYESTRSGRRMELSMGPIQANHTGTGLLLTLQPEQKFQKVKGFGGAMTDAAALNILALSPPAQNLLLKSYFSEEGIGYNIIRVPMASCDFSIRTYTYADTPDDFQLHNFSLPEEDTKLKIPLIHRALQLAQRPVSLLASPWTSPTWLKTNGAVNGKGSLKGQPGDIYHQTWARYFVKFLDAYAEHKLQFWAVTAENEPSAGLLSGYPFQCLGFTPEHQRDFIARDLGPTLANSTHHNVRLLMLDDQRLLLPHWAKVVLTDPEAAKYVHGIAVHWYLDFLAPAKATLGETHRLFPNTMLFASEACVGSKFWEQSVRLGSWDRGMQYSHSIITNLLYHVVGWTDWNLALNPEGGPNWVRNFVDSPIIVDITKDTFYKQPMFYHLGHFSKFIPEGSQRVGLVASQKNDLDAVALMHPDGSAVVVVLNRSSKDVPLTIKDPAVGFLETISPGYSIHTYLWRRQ

Assay [2] deals with Glucocorticoid receptor (Homo sapiens) (UniProt P04150). The assay can be described thus: GR-GFP Redistribution (AID 450;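 active = compounds whose dose series gives a full or clear partial fitted curve of increased nuclear translocation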; note: potency is the fitted concentration of half-maximal effect). The settings on record: U2OS GR-GFP nuclear translocation, laser cytometry, 2 h.
Chain of Glucocorticoid receptor (Homo sapiens) (P04150 whole entry, looked up, the tested form may be a part): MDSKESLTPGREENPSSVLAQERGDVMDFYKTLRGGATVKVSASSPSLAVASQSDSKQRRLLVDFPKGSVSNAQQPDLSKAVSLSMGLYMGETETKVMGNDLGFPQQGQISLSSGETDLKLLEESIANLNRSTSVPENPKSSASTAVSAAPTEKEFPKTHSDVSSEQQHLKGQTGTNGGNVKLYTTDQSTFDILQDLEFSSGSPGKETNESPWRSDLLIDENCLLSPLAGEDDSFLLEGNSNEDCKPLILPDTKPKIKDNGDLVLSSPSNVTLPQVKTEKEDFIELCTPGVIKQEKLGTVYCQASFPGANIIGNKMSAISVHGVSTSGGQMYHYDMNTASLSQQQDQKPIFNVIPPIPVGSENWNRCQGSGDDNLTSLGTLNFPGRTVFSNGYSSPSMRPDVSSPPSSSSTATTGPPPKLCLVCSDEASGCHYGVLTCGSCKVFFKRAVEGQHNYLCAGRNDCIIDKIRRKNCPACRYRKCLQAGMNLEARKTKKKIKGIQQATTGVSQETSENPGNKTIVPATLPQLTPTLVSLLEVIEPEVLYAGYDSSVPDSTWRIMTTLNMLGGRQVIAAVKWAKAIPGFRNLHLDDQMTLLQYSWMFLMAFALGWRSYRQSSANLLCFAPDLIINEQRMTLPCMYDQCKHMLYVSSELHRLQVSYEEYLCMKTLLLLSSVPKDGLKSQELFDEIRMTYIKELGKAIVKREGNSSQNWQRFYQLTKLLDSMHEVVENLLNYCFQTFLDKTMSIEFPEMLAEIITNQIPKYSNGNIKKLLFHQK
Assay [3] shares this target. The assay is described as follows: GR-EFC Redistribution (AID 451; calls by dose curve; note: potency is the fitted concentration of half-maximal effect). The settings on record: CHO-K1 GR-EFC translocation, beta-gal luminescence, 2 h. A digest of the protocol: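 CHO-K1 cells expressing nuclear EA and GR-ED fragments of b-gal; compounds titrated up to 46 uM final, 2 h at 37 C. GR nuclear translocation read as complemented b-gal luminescence after 1 h RT detection.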

Assay [4] concerns the target Mitogen-activated protein kinase 10 (Mus musculus) (UniProt Q61831). The assay can be described thus: JNK3 AlphaScreen Assay (AID 530; active = well fitted curve in either direction with a large enough effect, not every such curve was filed as active;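 note: kinase came from lysate of stimulated human HepG2 cells; signal reports phosphorylation of biotinylated GST-cJun 1-79 at Ser73 with 10 µM ATP; % is set by controls: 0 for no effect and ±100 for the full control effect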). The settings on record: JNK3 lysate, c-Jun phosphorylation; series mostly up to 57.1 µM. In short, it runs like this:
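Activity was read by AlphaScreen after JNK3-containing HepG2 lysate (cytokine pre-activated) phosphorylated biotinylated GST-cJun with 10 uM ATP at room temperature. Phospho-Ser73 cJun antibody with Protein-A acceptor beads provided detection.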
Background: Alpha assays give light when donor and acceptor beads are brought close together.

Assay [5] addresses Cytochrome P450 3A4 (Homo sapiens) (UniProt P08684). The assay can be described thus: qHTS Assay for Activators of Cytochrome P450 3A4 (AID 885). Note: nearly all actives have a fitted effect of over 65% in size. The settings on record: recombinant CYP3A4, Luciferin-PPXE luminescence, 60 min; series mostly up to 57.1 µM. In short, it runs like this:
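Human CYP3A4 dealkylates Luciferin-PPXE to luciferin, which luciferase detection converts to light. Substrate was at its KM (25uM), buffer 200mM KPO4, reaction 60 min at RT.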
On the technique in general: In qHTS, concentration-response curves come from the screen itself.

The nature of assay [6]: Primary qHTS for small molecule stabilizers of the endoplasmic reticulum resident proteome: Secreted ER Calcium Modulated Protein (SERCaMP) assay (AID 1508630). Note: % is set by controls: 0 for no effect and ±100 for the full control effect. The settings on record: SH-SY5Y GLuc-SERCaMP (Gaussia luciferase released on ER calcium loss) secretion, thapsigargin, luminescence; series mostly up to 38.4 µM. A digest of the protocol: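 The SH-SY5Y reporter protocol was run at 3 concentrations up to 38.3 uM (primary) or 11 concentrations (follow-up): 16 h compound, 100 nM thapsigargin for 4 h, then extracellular luciferase luminescence.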

Assay [7] has as its target 3',5'-cyclic-AMP phosphodiesterase 4B (Homo sapiens) (UniProt Q07343). The assay can be described thus: qHTS Assay for Inhibitors of PDE-IV (AID 607; active = well fitted activation curve with a large enough effect in the main read-out, with a control signal flat, not every such curve was filed as active; note: % of control where 0% means no effect). The settings on record: HEK293 ACTOne CNG channel cells, membrane potential fluorescence; series mostly up to 22.9 µM. In short, it runs like this:
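HEK293 ACTOne cells with CNG channel (1000/well), endogenous PDE4; membrane potential dye, compounds up to 22.9 uM final. Fluorescence Ex 535/Em 590; RO 20-1724 (100 uM final) as reference.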

A short description of assay [8]: AP1 Signaling Pathway (AID 357; active = well fitted curve in either direction with a large enough effect, not every such curve was filed as active; note: % is set by controls: 0 for no effect and ±100 for the full control effect). Particulars: ME-180 AP-1-bla reporter, EGF-induced, beta-lactamase ratio, 5 h; at 7.69 µM (top of the series) unless noted. In short, it runs like this: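 First, ME-180 AP-1-bla cells were cultured overnight at 37 °C in low-serum Opti-MEM. Next, titrated compounds with EC50 EGF were incubated 5 hours. Finally, CCF4 was added for 2.5 hours and the 460/530 nm ratio recorded.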

The nature of assay [9]: Stat Signaling Pathway (AID 446; active = well fitted curve in either direction with a large enough effect, not every such curve was filed as active;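 note: ME-180 cervical cancer cells given 40 pM IL-6 alongside compound; SIE-controlled beta-lactamase reporter measured as 460/530 nm FRET emission ratio; % is set by controls: 0 for no effect and ±100 for the full control effect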). Particulars: ME-180 (cervical carcinoma) SIE beta-lactamase reporter, IL-6 stimulated, 5 h; at 7.69 µM (top of the series) unless noted. In short, it runs like this: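 Normalization used AC90 stimulation (300 pM IL-6) and AC90 inhibition (125 nM pan-JAK inhibitor at 40 pM IL-6). The underlying signal is SIE-driven beta-lactamase in ME-180 cells after 5 h IL-6 exposure with compound.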

In assay [10] the target is Ubiquitin carboxyl-terminal hydrolase 1 (Homo sapiens) (UniProt O94782). The assay is described as follows: Inhibitors of USP1/UAF1: Pilot qHTS (AID 504865). Note: nearly all actives have a fitted effect of over 35% in size. Note: potency is the fitted concentration of half-maximal effect. Particulars: purified USP1/UAF1, Ub-rhodamine cleavage fluorescence; series mostly up to 54.9 µM. In short, it runs like this:
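1nM USP1/UAF1 + cpd, 15 min RT; start w/ Ub-Rho 150nM final; kinetic FL 480/540 nm, 6 reads q60 s. Buffer 50mM HEPES pH 7.8, 0.5mM EDTA, 1mM TCEP, 0.01% Tween-20, 0.1 mg/ml BSA.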

Assay [11] has as its target Cytochrome P450 3A4 (Homo sapiens) (UniProt P08684). The assay is described as follows: qHTS Assay for Inhibitors and Substrates of Cytochrome P450 3A4 (AID 884). Note: % is set by controls: 0 for no effect and ±100 for the full control effect; nearly all actives have a fitted effect of over 50% in size. Particulars: recombinant CYP3A4, Luciferin-PPXE luminescence; series mostly up to 57.1 µM. A digest of the protocol:
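Luminescent readout of luciferin produced by CYP3A4 (20 nM) dealkylation of Luciferin-PPXE, 25 uM (its KM). NADPH-driven reaction ran 60 min at RT after 10 min compound preincubation; data scaled to 57 uM ketoconazole as 100% inhibition.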

A short description of assay [12]: qHTS Assay for Lipid Storage Modulators (AID 1519; calls by dose curve). The settings on record: Drosophila S3 cells, BODIPY lipid droplet/cell ratio, laser cytometry, cells loaded with oleic acid. A digest of the protocol: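 Cells seeded at 5,000 per well were treated with compounds over a concentration series and loaded with oleic acid (400 uM, as added). Lipid droplet fluorescence (488 nm excitation, 500-530 nm channel) was read by laser-scanning cytometry and normalized to 20 uM Triacsin C.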

In assay [13] the target is Cytochrome P450 1A2 (Homo sapiens) (UniProt P05177). The assay is described as follows: p450-cyp1a2 (AID 410; calls by dose curve; note: potency is the fitted concentration of half-maximal effect). Particulars: recombinant CYP1A2, luciferin-ME demethylation, luminescence; series mostly up to 57 µM. A digest of the protocol:
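O-Demethylation of luciferin 6' methyl ether by human CYP1A2 is monitored as luciferase luminescence. Substrate sits at Km (100uM); enzyme is 20nM. Values are scaled to 57 uM furafylline as maximal inhibition.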

Assay [14] in a line: Confirmation and Secondary Assay for Modulators of Hemoglobin Beta Chain Splicing at IVS2 654 locus (AID 910).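 Note: HeLa cells stably carrying EGFP split by mutant beta-globin IVS2-654 intron; % of control where 0% means no effect.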 The settings on record: HeLa EGFP-654 splicing reporter, GFP fluorescence, 48 h; series mostly up to 38.3 µM. In short, it runs like this: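 HeLa cells stably expressing EGFP interrupted by β-globin IVS2-654 intron, seeded overnight in Opti-MEM/2% FCS, then treated 2 days at 37 °C. Restored splicing read as total peak GFP intensity per well by laser scanning cytometry (488 nm excitation, 500–520 nm emission); 500 nM antisense PNA as control.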

A short description of assay [15]: Confirmation and Secondary Assay for Modulators of Hemoglobin Beta Chain Splicing at IVS2 705 locus (AID 930).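 Note: HeLa cells stably expressing the EGFP-705 splicing reporter; GFP fluorescence per well restored by corrected splicing of the IVS2-705 intron in EGFP; % of control where 0% means no effect.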 Particulars: HeLa EGFP-705 splicing reporter, GFP fluorescence, 48 h; series mostly up to 38.3 µM. In short, it runs like this: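 HeLa EGFP-705 reporter; 500 cells/well, o/n 37C 5% CO2; cpd 2 d; 488 ex/500-520 em laser scan; total peak GFP intensity/well. Ref: 500 nM […] antisense PNA.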

The target of assay [16] is Rap guanine nucleotide exchange factor 3 (Homo sapiens) (UniProt O95398). The assay can be described thus: Confirmatory qHTS for antagonist of cAMP-regulated guanine nucleotide exchange factor 3 (EPAC1) (AID 1645880).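 Note: plate controls were DMSO only for no effect and full effect of the ATA control for full effect; nearly all actives have a fitted effect of over 55% in size.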 The settings on record: EPAC1 Rap1B-BODIPY-GDP exchange, fluorescence; series mostly up to 115 µM. In short, it runs like this: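 Released BODIPY-GDP fluoresces less than Rap1-bound BODIPY-GDP; the signal is followed at 480/540 nm at 5-min intervals over 30 min, after 5 min at room temperature. Reactions contain 100 nM EPAC1, 250 nM RAP1B-BODIPY-GDP and 50 uM GDP; results are normalized to ATA and DMSO.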

The target is the same in assay [17]. The assay is described as follows: Confirmatory qHTS for agonist of cAMP-regulated guanine nucleotide exchange factor 3 (EPAC1) (AID 1645881).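 Note: EPAC1 catalysed release of BODIPY-GDP from Rap1B seen as fluorescence loss; 100% = effect of cAMP agonist control; nearly all actives have a fitted effect of over 75% in size.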 The settings on record: EPAC1 Rap1B BODIPY-GDP exchange fluorescence; series mostly up to 154 µM.
Assay [18] deals with Rap guanine nucleotide exchange factor 4 (Homo sapiens) (UniProt Q8WZA2). The assay can be described thus: Confirmatory qHTS for agonist of cAMP-regulated guanine nucleotide exchange factor 4 (EPAC2) (AID 1645884). Note: % is set by controls: 0 for no effect and ±100 for the full control effect; nearly all actives have a fitted effect of over 65% in size. Particulars: EPAC2 GEF activity, Rap1B-BODIPY-GDP fluorescence; series mostly up to 154 µM.
Chain of Rap guanine nucleotide exchange factor 4 (Homo sapiens) (Q8WZA2 whole entry, looked up): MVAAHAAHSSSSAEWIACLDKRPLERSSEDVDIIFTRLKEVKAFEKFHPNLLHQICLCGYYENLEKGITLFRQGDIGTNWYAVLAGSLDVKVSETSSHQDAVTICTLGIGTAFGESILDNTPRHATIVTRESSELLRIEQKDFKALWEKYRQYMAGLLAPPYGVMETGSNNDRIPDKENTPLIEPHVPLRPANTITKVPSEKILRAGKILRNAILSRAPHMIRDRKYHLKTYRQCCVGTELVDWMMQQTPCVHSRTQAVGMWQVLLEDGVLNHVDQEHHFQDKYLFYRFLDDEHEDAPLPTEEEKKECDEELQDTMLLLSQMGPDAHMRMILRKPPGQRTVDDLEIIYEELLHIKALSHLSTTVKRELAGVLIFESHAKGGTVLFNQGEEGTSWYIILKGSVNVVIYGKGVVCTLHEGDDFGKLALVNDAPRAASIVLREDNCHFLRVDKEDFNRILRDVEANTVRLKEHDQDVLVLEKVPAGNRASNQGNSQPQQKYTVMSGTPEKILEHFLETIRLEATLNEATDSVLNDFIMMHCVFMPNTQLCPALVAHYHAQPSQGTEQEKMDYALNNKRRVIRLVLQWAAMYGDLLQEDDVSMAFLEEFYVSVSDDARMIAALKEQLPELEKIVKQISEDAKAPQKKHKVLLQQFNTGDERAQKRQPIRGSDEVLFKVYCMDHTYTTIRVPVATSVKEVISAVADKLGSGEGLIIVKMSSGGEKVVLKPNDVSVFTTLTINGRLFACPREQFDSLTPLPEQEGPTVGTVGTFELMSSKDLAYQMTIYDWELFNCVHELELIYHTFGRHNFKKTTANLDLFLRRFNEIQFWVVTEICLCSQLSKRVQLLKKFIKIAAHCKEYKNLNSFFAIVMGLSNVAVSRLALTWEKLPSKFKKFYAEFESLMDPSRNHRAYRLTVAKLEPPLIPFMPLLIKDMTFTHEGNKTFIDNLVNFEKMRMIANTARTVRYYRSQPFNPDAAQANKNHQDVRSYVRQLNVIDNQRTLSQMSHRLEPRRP
Assay [19] has the same target. The assay can be described thus: Confirmatory qHTS for antagonist of cAMP-regulated guanine nucleotide exchange factor 4 (EPAC2) (AID 1645885). Note: % is set by controls: 0 for no effect and ±100 for the full control effect; nearly all actives have a fitted effect of over 25% in size. Particulars: EPAC2 Rap1B-BODIPY-GDP exchange fluorescence, biochemical; series mostly up to 114 µM.
A short description of assay [20]: NFAT Signaling Pathway (AID 444; active = well fitted curve in either direction with a large enough effect, not every such curve was filed as active). Particulars: Jurkat NFAT-bla M1, carbachol, beta-lactamase ratio, 5 h; at 7.69 µM (top of the series) unless noted. In short, it runs like this: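 Jurkat cells with NFAT-driven β-lactamase reporter and co-expressed M1 receptor, stimulated with carbachol (final 1 uM, ~EC50), compound titration, 5 h at 37 °C. CCF4 loaded 1 h at RT; 460/530 nm ratio gave %activity and AC50.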

[21] abbreviates: measured here: cell count channel max response.
Setting [22] is: measured here: lipid channel max response.

Chain of 3',5'-cyclic-AMP phosphodiesterase 4B (Homo sapiens) (Q07343 whole entry, looked up): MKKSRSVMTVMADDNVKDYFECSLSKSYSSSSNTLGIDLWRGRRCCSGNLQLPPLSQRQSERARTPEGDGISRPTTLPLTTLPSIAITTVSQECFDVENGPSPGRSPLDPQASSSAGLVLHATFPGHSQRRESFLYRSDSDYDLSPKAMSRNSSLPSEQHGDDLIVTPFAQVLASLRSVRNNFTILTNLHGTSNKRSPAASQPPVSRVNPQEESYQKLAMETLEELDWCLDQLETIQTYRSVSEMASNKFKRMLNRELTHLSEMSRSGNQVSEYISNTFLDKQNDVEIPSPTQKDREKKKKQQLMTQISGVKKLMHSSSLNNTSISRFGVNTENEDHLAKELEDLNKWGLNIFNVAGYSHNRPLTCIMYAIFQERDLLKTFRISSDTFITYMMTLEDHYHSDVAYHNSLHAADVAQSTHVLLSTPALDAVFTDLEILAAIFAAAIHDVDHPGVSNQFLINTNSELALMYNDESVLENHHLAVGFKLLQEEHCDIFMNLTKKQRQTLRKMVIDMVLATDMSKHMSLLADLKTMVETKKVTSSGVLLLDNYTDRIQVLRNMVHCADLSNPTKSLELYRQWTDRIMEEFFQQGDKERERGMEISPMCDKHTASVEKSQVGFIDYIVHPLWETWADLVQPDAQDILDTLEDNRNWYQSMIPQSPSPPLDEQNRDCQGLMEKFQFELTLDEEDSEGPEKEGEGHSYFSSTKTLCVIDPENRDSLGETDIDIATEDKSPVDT
Chain of Ubiquitin carboxyl-terminal hydrolase 1 (Homo sapiens) (O94782 whole entry, looked up): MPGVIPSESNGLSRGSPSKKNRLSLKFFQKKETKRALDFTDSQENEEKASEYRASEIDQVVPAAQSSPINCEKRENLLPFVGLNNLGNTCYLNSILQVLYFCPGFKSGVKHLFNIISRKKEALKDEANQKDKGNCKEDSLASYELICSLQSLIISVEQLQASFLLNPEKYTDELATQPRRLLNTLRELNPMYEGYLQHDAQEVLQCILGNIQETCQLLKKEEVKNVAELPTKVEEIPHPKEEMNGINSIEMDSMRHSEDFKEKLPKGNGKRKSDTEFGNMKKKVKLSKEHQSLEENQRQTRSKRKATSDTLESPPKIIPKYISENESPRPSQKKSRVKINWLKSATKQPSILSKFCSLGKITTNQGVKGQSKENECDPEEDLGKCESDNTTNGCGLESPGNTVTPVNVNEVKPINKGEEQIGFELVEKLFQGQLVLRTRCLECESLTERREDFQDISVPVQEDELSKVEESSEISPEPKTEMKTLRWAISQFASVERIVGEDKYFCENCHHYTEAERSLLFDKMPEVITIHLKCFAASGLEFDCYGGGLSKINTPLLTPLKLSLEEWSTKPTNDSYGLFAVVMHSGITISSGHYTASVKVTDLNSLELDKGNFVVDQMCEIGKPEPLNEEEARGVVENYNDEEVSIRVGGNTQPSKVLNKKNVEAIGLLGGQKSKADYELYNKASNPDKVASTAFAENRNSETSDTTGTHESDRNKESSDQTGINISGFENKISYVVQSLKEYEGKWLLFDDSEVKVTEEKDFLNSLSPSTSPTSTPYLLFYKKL
Chain of Cytochrome P450 1A2 (Homo sapiens) (P05177 whole entry, looked up): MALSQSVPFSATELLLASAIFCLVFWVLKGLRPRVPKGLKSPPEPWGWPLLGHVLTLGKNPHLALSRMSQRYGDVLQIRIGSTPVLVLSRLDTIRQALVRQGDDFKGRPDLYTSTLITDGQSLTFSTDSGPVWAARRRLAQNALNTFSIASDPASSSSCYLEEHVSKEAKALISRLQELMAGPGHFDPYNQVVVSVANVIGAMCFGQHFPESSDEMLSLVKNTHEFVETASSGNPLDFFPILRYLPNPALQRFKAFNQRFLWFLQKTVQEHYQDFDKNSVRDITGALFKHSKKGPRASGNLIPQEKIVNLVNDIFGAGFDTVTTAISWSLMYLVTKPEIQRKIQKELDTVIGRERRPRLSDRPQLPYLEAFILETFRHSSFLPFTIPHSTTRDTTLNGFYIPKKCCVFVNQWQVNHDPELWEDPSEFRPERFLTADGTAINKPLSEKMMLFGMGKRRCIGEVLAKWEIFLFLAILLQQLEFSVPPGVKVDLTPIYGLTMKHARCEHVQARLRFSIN
Chain of Cytochrome P450 3A4 (Homo sapiens) (P08684 whole entry, looked up): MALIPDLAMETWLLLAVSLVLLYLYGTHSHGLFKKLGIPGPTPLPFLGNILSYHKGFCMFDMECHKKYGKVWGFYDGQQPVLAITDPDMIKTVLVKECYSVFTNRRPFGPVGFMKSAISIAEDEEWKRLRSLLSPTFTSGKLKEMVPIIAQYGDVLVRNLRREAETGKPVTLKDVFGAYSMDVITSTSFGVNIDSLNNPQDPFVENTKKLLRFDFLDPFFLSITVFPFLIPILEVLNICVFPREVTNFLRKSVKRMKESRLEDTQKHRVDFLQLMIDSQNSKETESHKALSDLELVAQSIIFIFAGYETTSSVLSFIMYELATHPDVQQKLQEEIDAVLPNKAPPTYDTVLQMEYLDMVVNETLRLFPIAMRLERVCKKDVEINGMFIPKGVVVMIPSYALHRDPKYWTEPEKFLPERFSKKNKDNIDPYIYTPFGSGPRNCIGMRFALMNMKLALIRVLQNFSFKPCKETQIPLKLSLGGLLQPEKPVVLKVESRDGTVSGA

On to `CCNc1ncc2nc(-c3cc(F)cc(F)c3)c(=O)n(-c3ccccc3)c2n1`, for which the Potency is > 11.4 µM (inactive) in [1], > 9.22 µM (inactive) in [2] and > 46 µM (inactive) in assay [3]. The Potency entry in [4] and in assay [5] was “inactive” each time. In addition, the result in assay [6] was inactive.

Take `O=c1cnc2cnc(Nc3ccccc3)nc2n1C[C@H]1CCCO1`: the Potency in assay [1] was > 11.4 µM (inactive); in assay [2], > 9.22 µM (inactive); in assay [3], > 46 µM (inactive). The Potency entry in assay [7] and in assay [5] was “inactive” throughout. The result in assay [6] was inactive.

As for `CCNc1ncc2nc(-c3cc(F)cc(F)c3)c(=O)n(-c3ccc(OC)cc3)c2n1`, the Potency in assay [1] was > 11.4 µM (inactive); in [2], > 9.22 µM (inactive); in assay [3], > 46 µM (inactive). The Potency entry in [4], in assay [7] and in assay [5] was “inactive” each time. Also, in [6], the result was inactive.

Consider `N#Cc1cccc(NC(=O)N2CC[C@@]3(CCCN(C(=O)c4cccc(F)c4)C3)C2)c1`, for which the activity change, negative = inhibition in assay [8] is -20.8% (inactive). For the same molecule, the activity, negative = inhibition in assay [9] is -2.81% (inactive). In addition, in assay [3], the Potency was > 46 µM (inactive). Also, the Potency result in assay [4], in assay [7] and in assay [5] was “inactive” throughout. Besides, in [6], the result was inactive.

As to `COc1cc(/C=C/C(=O)/C=C(O)/C=C/c2ccc(O)c(OC)c2)ccc1O`, in assay [5], the Potency entry was “inactive”. Also, the Potency in assay [10] is 12.6 µM (active) and 31.6 µM (active). In assay [6], the result was inactive.

Take `C/C(=C\COc1cc(=O)[nH]c2ccccc12)CCC(O)C(C)(C)O` (stereo not given): the Potency entry in assay [11] is “inactive”. Moreover, in [6], the outcome was inactive.

Turning to `Nc1ccc(C(=O)O)c(O)c1` (tested in a mixture with another compound), the activity change, negative = inhibition in assay [12] (at 57.5 µM (top of the series)) is 15.3% (inactive). Further, the max response was determined as 6.65% in assay [12] (setting [21]) and 22.7% in assay [12] (setting [22]).

Regarding `COc1cc2ccc(=O)oc2cc1O`, the Potency in assay [13] is 5.01 µM (active) and 12.6 µM (active); in assay [2], > 20.6 µM (inactive) and > 46 µM (inactive); in assay [3] it was > 20.6 µM (inactive) and > 46 µM (inactive). Also, the Potency entry in assay [4], in assay [7], in [11], in assay [14], in assay [10] and in assay [16] was “inactive” throughout. Moreover, the Potency entry in [17], in [18] and in assay [19] was “inactive” each time. The molecule was called inactive in [15]. Further, the activity change, negative = inhibition in [12] (at 25.7 µM (top of the series)) is -4.36% (inactive); in [12] (at 57.5 µM (top of the series)), 6.76% (inactive). Also, the max response in assay [12] (setting [21]) is -18% and -2.53%; in assay [12] (setting [22]), -21.2% and 0.189%.

As to `CC(=O)Oc1ccccc1C(=O)Oc1ccccc1C(=O)O`, the activity change, negative = inhibition is 6.88% [at 17.2 µM] (inactive) in assay [8], 3.91% [at 17.2 µM] (inactive) in assay [20], -1.86% (inactive) in assay [12] (at 25.7 µM (top of the series)) and -0.43% (inactive) in assay [12] (at 57.5 µM (top of the series)). Besides, the Potency in assay [13] is 12.6 µM (active); in assay [2], > 20.6 µM (inactive); in assay [3] it was > 20.6 µM (inactive). The activity, negative = inhibition in assay [9] is 8.87% [at 17.2 µM] (inactive). For the same molecule, the Potency entry in assay [4], in assay [11], in assay [14] and in assay [10] was “inactive” in each case. In addition, the max response was -2.66% and 0.474% in assay [12] (setting [21]); -5.13% and 0.698% in assay [12] (setting [22]).

For `O=[N+]([O-])c1cccc2c[nH]nc12`, the Potency in assay [13] was 2.51 µM (active); in assay [3] it was > 46 µM (inactive). Also, the Potency entry in assay [4] and in assay [5] was “inactive” throughout. For the same molecule, the outcome in assay [6] was inactive.
